Compound activity (PubChem)
Hits are enriched below; roughly 11% of the tested compounds scored in any of these assays.
hNpr1 antagonist – human Npr1 receptor antagonism; P16066; HEK293 hNpr1 GloSensor cGMP, ANP-stimulated luminescence; Potency, µM (series often up to 46.3 µM), usual class: inhibitors; 76,000 tested, 1.6% active; AID 1347048; calls by dose curve; note: nearly all actives have a fitted effect of over 60% in size
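HEK293 cells stably expressing human Npr1 and cGMP GloSensor pGS-40F, loaded 2 h with 2% GloSensor reagent, given compound 30 min at room temperature. Luminescence read before and 20 min after 0.1 nM hNppA.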
3T3 cytotox – kills NIH 3T3 cells; AID 1345082; Potency, µM (titrated, usually from 96.7 µM), hits mostly inhibitors; 94,000 tested, 4.3% active; NIH 3T3 viability, CellTiter-Glo ATP luminescence, 48-72 h; note: nearly all actives have a fitted effect of over 55% in size
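First NIH 3T3 cells are plated at 400 cells/well; next compound is pinned in; then plates incubate 48 or 72 hr at 37 °C; finally CellTiter-Glo is added and luminescence read after 10 min.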
HEK cytotox – kills HEK 293 cells | HEK 293 viability, ATP luminescence (CellTiter-Glo), 48-72 h | Potency, µM (doses to about 115 µM), hits mostly inhibitors | 94,000 tested, 6.6% active; note: nearly all actives have a fitted effect of over 60% in size
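250 HEK 293 cells/well; compound by pintool; incubated 48 or 72 hr at 37 degree Celsius; CellTiter-Glo added, 10 min RT, luminescence imaged.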
Luciferase inh – Photinus pyralis luciferase inhibition; P08659; purified P. pyralis luciferase, luminescence, biochemical; Potency, µM (titrated, usually from 115 µM), most hits filed as inhibitors; 76,000 tested, 2.5% active; AID 1347043; note: nearly all actives have a fitted effect of over 65% in size
Target sequence (P08659 whole entry, looked up): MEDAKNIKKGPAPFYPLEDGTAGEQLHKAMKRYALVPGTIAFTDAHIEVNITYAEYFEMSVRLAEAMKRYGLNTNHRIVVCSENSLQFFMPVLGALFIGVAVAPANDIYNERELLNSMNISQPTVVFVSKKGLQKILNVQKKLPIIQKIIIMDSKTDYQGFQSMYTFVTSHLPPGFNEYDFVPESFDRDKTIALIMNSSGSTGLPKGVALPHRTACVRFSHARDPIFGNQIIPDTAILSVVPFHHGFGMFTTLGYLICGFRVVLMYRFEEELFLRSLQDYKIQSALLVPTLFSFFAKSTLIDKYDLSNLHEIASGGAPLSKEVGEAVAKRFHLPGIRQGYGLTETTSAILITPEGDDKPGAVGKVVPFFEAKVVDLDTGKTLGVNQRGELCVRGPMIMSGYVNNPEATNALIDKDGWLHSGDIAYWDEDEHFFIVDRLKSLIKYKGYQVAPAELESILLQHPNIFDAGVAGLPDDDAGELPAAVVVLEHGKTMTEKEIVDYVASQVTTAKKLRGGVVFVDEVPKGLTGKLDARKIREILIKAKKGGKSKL
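Inhibitors were tested against purified firefly luciferase in a biochemical, low-substrate format (both substrates at 10uM) and luminescence measured with a CCD imager.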
Each line names hits and unclear results; the compound was inactive in the other large screens. Unless noted, calls come from the whole dose curve; as a rule, active = well fitted curve in the direction sought with a large enough effect; inconclusive = small, poorly fitted or top-dose-only effect, or another doubt; inactive = no such curve, though single readings can be large; an effect the other way counts as inactive or inconclusive.

COCCCNC(=O)CC1CCCCN(Cc2ccccc2)C1=O (stereo not drawn)	none
CC(=O)N1CCN(c2cc(-c3noc([C@@H]4CCCN4Cc4ccc(C(F)(F)F)cc4)n3)ccn2)CC1	HEK cytotox 28µM
O=C(Cc1cccc(C(F)(F)F)c1)N1CCCc2ncc(C(=O)N3CCCC[C@@H]3c3ccccc3)cc21	hNpr1 antagonist inconclusive, 3T3 cytotox inconclusive, HEK cytotox 79µM
Cc1nn(-c2ccc(C(C)C)cc2)c(C)c1[C@@H]1C=C[C@@H](NC(=O)Nc2ccc(Cl)cc2)C1	3T3 cytotox inconclusive, HEK cytotox inconclusive
Cc1nn(-c2ccccc2)c2c1C(C)N(CC1CN(C(=O)c3ccc4c(c3)OCO4)C1)C2=O (stereo not drawn)	3T3 cytotox 20µM, HEK cytotox inconclusive (no result: hNpr1 antagonist, Luciferase inh)
COCCCNC(=O)c1ccc(Cn2ccn3nc4c(c3c2=O)CCCC4)cc1	3T3 cytotox inconclusive, HEK cytotox inconclusive
O=C(c1cc(F)ccc1F)N1CC(Oc2ccc(-c3nc(-c4ccccc4)no3)cc2)C1	hNpr1 antagonist inconclusive, HEK cytotox inconclusive, Luciferase inh inconclusive
O=C(CCc1nnn2c1CN(S(=O)(=O)c1ccc(F)cc1)CC2)NC1CC1	none
Cc1csc(NC(=O)c2nc3c(o2)CCN(CCCc2ccccc2)CC3)n1	3T3 cytotox inconclusive, HEK cytotox inconclusive
CCC1Oc2ccc(NC(=O)c3ccc4c(c3)OCO4)cc2CN(Cc2ccccc2)C1=O (stereo not drawn)	HEK cytotox 89µM
COc1ccc(NC(=O)c2ccc3c(c2)C2(CCN(C)C2)CN3CC2CC2)cc1 (stereo not drawn)	3T3 cytotox 25.1µM, HEK cytotox 50.1µM
COc1cccc(CN2CCC3(CC2)NCCc2c3[nH]c3ccccc23)c1	3T3 cytotox 35µM, HEK cytotox 32µM
COCCN1C(=O)CCc2cc(NC(=O)c3ccc(F)cc3Cl)ccc21	HEK cytotox inconclusive
COC(=O)[C@H](NC(=O)C1=C[C@@H](NC(=O)CC2(CC(=O)O)CCCC2)[C@@H](O)[C@H](O)C1)C(C)C	none
O=C(NC1CCCCC1)N1c2ccccc2CC1c1noc(C2CCOCC2)n1 (stereo not drawn)	none
COc1ccc(Nc2nc(-c3c(C)noc3C)cc3cc(CN(C)C)oc23)cn1	3T3 cytotox 79.4µM, HEK cytotox 79.4µM
COCCN1Cc2nc(Nc3ccc(C(F)(F)F)cc3)ccc2OCC1=O	3T3 cytotox inconclusive, HEK cytotox inconclusive
O=C(NCc1nnc2c(-c3nc(C4CC4)no3)cccn12)c1nccc2ccccc12	3T3 cytotox 45µM, HEK cytotox inconclusive
Cc1ccc(NC(=O)Nc2ccc(C)n(CC(=O)Nc3ccccc3)c2=O)cc1	Luciferase inh 0.794µM
O=C(NC1CCN(Cc2ccc(-c3ccsc3)cc2)C1)c1ccccc1 (stereo not drawn)	3T3 cytotox inconclusive, HEK cytotox 45µM (no result: hNpr1 antagonist, Luciferase inh)
CC(C)C[C@@H]1N[C@H](C(=O)NC2CCCC2)Cc2c[nH]c3cccc1c23	3T3 cytotox 50µM, HEK cytotox 32µM
Cc1ccsc1CN1CC(Oc2ccccc2C(=O)NC2CC2)C1	HEK cytotox inconclusive
COc1ccc(O[C@H]2COCCN(C(=O)c3cccc(OC)c3)C2)cc1	none
Cc1noc(C)c1-c1cc2cc(CN(C)C)oc2c(Nc2ccncn2)n1	3T3 cytotox 44.7µM, HEK cytotox inconclusive
CCNC(=O)N1CCOc2ccc(CCC(=O)NCC3CC3)cc2C1	none
CCc1ccccc1CN1CCC2(Cc3ccccc3CNC2=O)C1 (stereo not drawn)	3T3 cytotox inconclusive, HEK cytotox 79µM (no result: hNpr1 antagonist, Luciferase inh)
COCCOC(=O)C1=C(C)N=C2SC=C(CC(=O)NCCc3ccccc3)N2C1c1ccccc1 (stereo not drawn)	3T3 cytotox inconclusive, HEK cytotox 50µM
CN1CC[C@H]2COC(=O)N2c2ccccc2C1	none
COc1c(C)cnc(Cn2c(-c3ccccc3)nc(C)c(CCO)c2=O)c1C	3T3 cytotox 45µM, HEK cytotox inconclusive
Cc1cc(C)c(CNC(=O)c2nc(-c3ccc(CN(C)C)cc3)cc3[nH]ccc23)c(=O)[nH]1	3T3 cytotox 100µM, HEK cytotox inconclusive, Luciferase inh inconclusive
O=C(Nc1ccc(Oc2ccccc2)cc1)O[C@@H]1CO[C@H]2[C@@H]1OC[C@@H]2NC(=O)c1ccccn1	hNpr1 antagonist 11µM, 3T3 cytotox inconclusive, HEK cytotox inconclusive, Luciferase inh inconclusive
